Data as given in PubChem BioAssay AID1159580 (chemical genetic matrix, 2015).
Screen size: about 5,500 compounds; about 2,000 (36%) were called active. Another 18% or so got no clear call; they are omitted. Rule as the data show it: active = normalized growth mostly below about 0.91 (no sharp cut-off); inconclusive = no clear call, values can overlap the other calls; inactive = mostly above about 0.92. This is one part of the list.

Test: chemical genetic growth profiling, strain panel (AID 1159580);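 also: tested at 20 µM; growth read once vehicle control cultures reached saturation at 30 °C; 1 = growth at the plate median or of vehicle wells; lower values mean less growth of the strain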
Conditions: growth OD
[1] = S. cerevisiae deletion strains, locus YDL101C, strain DUN1, stronger effect = lower value
[2] = S. cerevisiae deletion strains, locus YHR030C, strain SLT2, stronger effect = lower value

Measured: normalized growth

O=[N+]([O-])c1cc(C(F)(F)F)ccc1-n1ccc(-c2cccs2)n1
active: [2] 0.76 | S. cerevisiae deletion strains, locus YLR113W, strain HOG1, stronger effect = lower value 0.789
inactive: S. cerevisiae deletion strains, locus YAR019C, strain CDC15, stronger effect = lower value 0.953 | S. cerevisiae deletion strains, locus YBL105C, strain PKC1, stronger effect = lower value 0.952 | S. cerevisiae deletion strains, locus YBR135W, strain CKS1, stronger effect = lower value 0.948 | S. cerevisiae deletion strains, locus YBR136W, strain MEC1, stronger effect = lower value 0.954 | S. cerevisiae deletion strains, locus YBR160W, strain CDC28, stronger effect = lower value 0.956 | S. cerevisiae deletion strains, locus YDL017W, strain CDC7, stronger effect = lower value 0.955 | S. cerevisiae deletion strains, locus YDL028C, strain MPS1, stronger effect = lower value 0.958 | [1] 0.959 | S. cerevisiae deletion strains, locus YDL108W, strain KIN28, stronger effect = lower value 0.951 | S. cerevisiae deletion strains, locus YDL132W, strain cdc53, stronger effect = lower value 0.96 | S. cerevisiae deletion strains, locus YDL214C, strain PRR2, stronger effect = lower value 0.88 | S. cerevisiae deletion strains, locus YDR052C, strain DBF4, stronger effect = lower value 0.951 | S. cerevisiae deletion strains, locus YDR054C, strain cdc34, stronger effect = lower value 0.95 | S. cerevisiae deletion strains, locus YDR226W, strain ADK1, stronger effect = lower value 0.952 | S. cerevisiae deletion strains, locus YDR477W, strain SNF1, stronger effect = lower value 0.879 | S. cerevisiae deletion strains, locus YER123W, strain YCK3, stronger effect = lower value 0.846 | S. cerevisiae deletion strains, locus YER133W, strain GLC7, stronger effect = lower value 0.846 | S. cerevisiae deletion strains, locus YFL009W, strain cdc4, stronger effect = lower value 0.952 | S. cerevisiae deletion strains, locus YFL029C, strain CAK1, stronger effect = lower value 0.952 | S. cerevisiae deletion strains, locus YFR003C, strain YPI1, stronger effect = lower value 0.951 | S. cerevisiae deletion strains, locus YFR019W, strain FAB1, stronger effect = lower value 0.945 | S. cerevisiae deletion strains, locus YFR028C, strain CDC14, stronger effect = lower value 0.952 | S. cerevisiae deletion strains, locus YGR040W, strain KSS1, stronger effect = lower value 0.882 | S. cerevisiae deletion strains, locus YGR052W, strain FMP48, stronger effect = lower value 0.933 | S. cerevisiae deletion strains, locus YGR092W, strain DBF2, stronger effect = lower value 0.754 | S. cerevisiae deletion strains, locus YHR079C, strain IRE1, stronger effect = lower value 0.87 | S. cerevisiae deletion strains, locus YHR082C, strain KSP1, stronger effect = lower value 0.968 | S. cerevisiae deletion strains, locus YHR205W, strain SCH9, stronger effect = lower value 0.913 | S. cerevisiae deletion strains, locus YIL147C, strain SLN1, stronger effect = lower value 0.957 | S. cerevisiae deletion strains, locus YJL095W, strain BCK1, stronger effect = lower value 0.863 | S. cerevisiae deletion strains, locus YJL128C, strain PBS2, stronger effect = lower value 0.897 | S. cerevisiae deletion strains, locus YJL157C, strain FAR1, stronger effect = lower value 0.84 | S. cerevisiae deletion strains, locus YJR016C, strain ILV3, stronger effect = lower value 0.958 | S. cerevisiae deletion strains, locus YJR066W, strain TOR1 (second series), stronger effect = lower value 0.839 | S. cerevisiae deletion strains, locus YJR066W, strain TOR1, stronger effect = lower value 0.889 | S. cerevisiae deletion strains, locus YKL048C, strain ELM1, stronger effect = lower value 0.914 | S. cerevisiae deletion strains, locus YKL067W, strain YNK1, stronger effect = lower value 0.88 | S. cerevisiae deletion strains, locus YKL101W, strain HSL1, stronger effect = lower value 0.875 | S. cerevisiae deletion strains, locus YKL193C, strain SDS22, stronger effect = lower value 0.957 | S. cerevisiae deletion strains, locus YKL203C, strain TOR2, stronger effect = lower value 0.919 | S. cerevisiae deletion strains, locus YLR133W, strain CKI1, stronger effect = lower value 0.88 | S. cerevisiae deletion strains, locus YLR403W, strain SFP1, stronger effect = lower value 0.804 | S. cerevisiae deletion strains, locus YML070W, strain DAK1, stronger effect = lower value 0.87 | S. cerevisiae deletion strains, locus YMR001C, strain CDC5, stronger effect = lower value 0.947 | S. cerevisiae deletion strains, locus YMR205C, strain PFK2 (second series), stronger effect = lower value 0.896 | S. cerevisiae deletion strains, locus YMR277W, strain FCP1, stronger effect = lower value 0.958 | S. cerevisiae deletion strains, locus YNL006W, strain LST8, stronger effect = lower value 0.956 | S. cerevisiae deletion strains, locus YNL020C, strain ARK1, stronger effect = lower value 0.861 | S. cerevisiae deletion strains, locus YNL161W, strain CBK1, stronger effect = lower value 0.949 | S. cerevisiae deletion strains, locus YNL183C, strain NPR1, stronger effect = lower value 0.92 | S. cerevisiae deletion strains, locus YNL207W, strain RIO2, stronger effect = lower value 0.947 | S. cerevisiae deletion strains, locus YNL222W, strain SSU72, stronger effect = lower value 0.965 | S. cerevisiae deletion strains, locus YNL307C, strain MCK1 (second series), stronger effect = lower value 0.862 | S. cerevisiae deletion strains, locus YOL078W, strain AVO1, stronger effect = lower value 0.952 | S. cerevisiae deletion strains, locus YOL136C, strain PFK27, stronger effect = lower value 0.883 | S. cerevisiae deletion strains, locus YOR061W, strain CKA2, stronger effect = lower value 0.827 | S. cerevisiae deletion strains, locus YOR119C, strain RIO1, stronger effect = lower value 0.932 | S. cerevisiae deletion strains, locus YOR231W, strain MKK1, stronger effect = lower value 0.886 | S. cerevisiae deletion strains, locus YOR329C, strain SCD5, stronger effect = lower value 0.947 | S. cerevisiae deletion strains, locus YPL031C, strain PHO85, stronger effect = lower value 0.872 | S. cerevisiae deletion strains, locus YPL153C, strain RAD53, stronger effect = lower value 0.92 | S. cerevisiae deletion strains, locus YPL204W, strain HRR25, stronger effect = lower value 0.885 | S. cerevisiae deletion strains, locus YPL209C, strain IPL1, stronger effect = lower value 0.959 | S. cerevisiae deletion strains, locus YPL256C, strain CLN2, stronger effect = lower value 0.864 | S. cerevisiae deletion strains, locus YPR025C, strain CCL1, stronger effect = lower value 0.95 | S. cerevisiae deletion strains, locus YPR106W, strain ISR1, stronger effect = lower value 0.954 | S. cerevisiae deletion strains, locus YPR111W, strain DBF20, stronger effect = lower value 0.936 | S. cerevisiae deletion strains, strain NNK1, stronger effect = lower value 0.926 | S. cerevisiae deletion strains, strain TSCII, stronger effect = lower value 0.955

Nc1cc(-c2ccc(Cl)cc2)nc(N)n1
inactive: S. cerevisiae deletion strains, locus YAL013W, strain DEP1, stronger effect = lower value 0.997 | S. cerevisiae deletion strains, locus YBR229C, strain ROT2, stronger effect = lower value 0.991 | [1] 0.995 | S. cerevisiae deletion strains, locus YDL134C, strain PPH21, stronger effect = lower value 0.959 | S. cerevisiae deletion strains, locus YDR150W, strain NUM1, stronger effect = lower value 1.02 | S. cerevisiae deletion strains, locus YEL061C, strain CIN8, stronger effect = lower value 0.995 | S. cerevisiae deletion strains, locus YGR078C, strain PAC10, stronger effect = lower value 0.999 | [2] 0.963 | S. cerevisiae deletion strains, locus YHR087W, strain rtc3, stronger effect = lower value 0.993 | S. cerevisiae deletion strains, locus YJL187C, strain SWE1, stronger effect = lower value 1 | S. cerevisiae deletion strains, locus YJR043C, strain POL32, stronger effect = lower value 0.982 | S. cerevisiae deletion strains, locus YJR075W, strain HOC1, stronger effect = lower value 0.972 | S. cerevisiae deletion strains, locus YKL190W, strain CNB1, stronger effect = lower value 0.965 | S. cerevisiae deletion strains, locus YLR039C, strain RIC1, stronger effect = lower value 0.914 | S. cerevisiae deletion strains, locus YLR058C, strain SHM2 (second series), stronger effect = lower value 0.993 | S. cerevisiae deletion strains, locus YLR085C, strain ARP6, stronger effect = lower value 1.02 | S. cerevisiae deletion strains, locus YLR262C, strain YPT6, stronger effect = lower value 0.85 | S. cerevisiae deletion strains, locus YML094W, strain GIM5, stronger effect = lower value 1.03 | S. cerevisiae deletion strains, locus YMR219W, strain ESC1, stronger effect = lower value 0.991 | S. cerevisiae deletion strains, locus YMR263W, strain SAP30, stronger effect = lower value 0.996 | S. cerevisiae deletion strains, locus YNL153C, strain GIM3, stronger effect = lower value 0.992 | S. cerevisiae deletion strains, locus YNL298W, strain CLA4 (second series), stronger effect = lower value 0.992 | S. cerevisiae deletion strains, locus YNL322C, strain KRE1, stronger effect = lower value 0.99 | S. cerevisiae deletion strains, locus YNR030W, strain Alg12, stronger effect = lower value 1 | S. cerevisiae deletion strains, locus YOL006C, strain TOP1, stronger effect = lower value 0.944 | S. cerevisiae deletion strains, locus YPL055C, strain LGE1, stronger effect = lower value 1.02 | S. cerevisiae deletion strains, locus YPL241C, strain CIN2, stronger effect = lower value 0.995 | S. cerevisiae deletion strains, locus YPR135W, strain CTF4, stronger effect = lower value 0.939 | S. cerevisiae strains, strain wild type, stronger effect = lower value 0.966
